# Test results taken from PubChem BioAssay AID652104 (National Center for Advancing Translational Sciences (NCATS), 2013).
# The whole screen tested about 410,000 compounds, of which about 7,200 (1.8%) were called active. Not shown: some 7% with an inconclusive outcome. For the sample, actives were picked, then their nearest neighbours and some compounds at random. Unmarked numbers belong to inactive results. Calls come from the whole dose curve; as a rule, active = well fitted activation curve with a large enough effect; inconclusive = small, poorly fitted or top-dose-only effect, or another doubt; inactive = no such curve, though single readings can be large or run the other way.
# Test: qHTS of TDP-43 Inhibitors; note: nearly all actives have a fitted effect of over 50% in size; for growth rescue (activation): % of control where 0% means no effect
# Details: TDP-43 expressing yeast growth rescue, BacTiter-Glo, 24 h; series mostly up to 46.1 µM; growth rescue (activation): at the top concentration
# In short: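 Growth rescue of TDP-43-toxic yeast measured as ATP luminescence (BacTiter-Glo). Cells grown to mid-log in raffinose, induced in galactose at OD600=0.02, exposed to compound 24 hr at 30 deg C.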
# Potency is the fitted concentration of half-maximal effect.
Structure (SMILES),Potency,growth rescue (activation)
CS(=O)(=O)c1ccc(-c2nnc(NC(=O)c3ccc4c(c3)OCCO4)o2)cc1,–,0%
CS(=O)(=O)N(CC(=O)Nc1ccc(F)cc1)C1CCCCC1,–,14.6%
COc1ccc(CNC(=O)c2ccc3c(O)c(S(=O)(=O)c4ccccc4)c(=O)[nH]c3c2)cc1,–,6.56%
C[n+]1ccc(/C=C/c2c[nH]c3ccccc23)cc1,–,-10.3%
Cc1ccc(CNS(=O)(=O)c2ccc3c(c2)N(C)CCO3)cc1,15.8 µM (active),–
O=C(CSCc1ccc([N+](=O)[O-])cc1)Nc1cccc(C(=O)Nc2ccccc2C(=O)O)c1,–,-13.9%
N#C/C(=C\c1ccccc1F)c1nc2ccccc2c(=O)[nH]1,–,3.78%
Nc1ccccc1Sc1ccc(C(F)(F)F)cc1[N+](=O)[O-],11.2 µM (active),–
CC(=O)c1ccc(S(=O)(=O)NCCC(=O)N2CCN(c3ccccn3)CC2)cc1,–,13.3%
COc1cccc(NC(=O)c2csnn2)c1,–,10.3%
Cc1cc([N+](=O)[O-])c(N2CCC[C@@H]2C(=O)O)c([N+](=O)[O-])c1,–,-26.4%
C=CCOc1ccc(/C=C2/C(=O)ON=C2C)cc1OCC,12.6 µM (active),–
Oc1ccc(-n2nnnc2SCc2c(F)cccc2Cl)cc1,15.8 µM (active),–
O=C(NCCc1ccccn1)c1ccc(COc2ccccc2)o1,–,17.8%
Cc1cccc(N2CCN(C(=O)CCn3c(=O)c4cccn4c4cccnc43)CC2C)c1 (centres undefined),–,0%
COc1ccc(-c2cc(-c3nc(-c4cc(OC)c(OC)c(OC)c4)no3)[nH]n2)c(OC)c1,–,11.5%
COc1ccc2c(c1)C=C(C(=O)NCc1cc(Br)ccc1OC)CO2,–,5.98% [at 9.22 µM]
COc1ccccc1C(=O)Nc1c(C(=O)Nc2ccc(C)cc2)oc2ccccc12,–,6.8%
CCOc1ccc(OCCSc2nc3ccccc3n2CC(=O)O)cc1,–,-2.71%
CC(O)(c1cccc(F)c1)c1nc(-c2ccc3c(c2)OCO3)cs1 (centres undefined),–,-55.4%
COc1cccc(C(c2c(O)cc(C)n(Cc3ccco3)c2=O)N2CCN(c3ccccc3)CC2)c1 (centres undefined),–,16.2%
COc1ccc(CNC(=O)C2CC(c3ccc(C(F)(F)F)cc3)=NO2)cc1 (centres undefined),–,22.1%

Structure (SMILES),Potency,growth rescue (activation)
Cc1cccc(OCC(=O)N(Cc2ccc(C(C)C)cc2)Cc2ccco2)c1C,–,-2.83%
COc1cc(C(=O)NC(=S)NCc2ccco2)cc(OC)c1OC,–,-2.12%
Cc1cc(NC(=O)c2ccc(-c3ccc(Cl)cc3)o2)cc(-c2nc3ncccc3o2)c1O,–,12.2%
COc1ccccc1OCCCn1c(-c2ccc(Cl)cc2)nc2ccccc2c1=O,–,-6.55%
COc1cc(OC)c(NC(=O)c2cc(S(=O)(=O)N3CCCC3)cn2C)cc1Cl,–,19%
CCOC(=O)c1cc2occc2n1CC(=O)N1CCN(C(=O)c2ccco2)CC1,–,-23.7%
Cc1coc(C)c1C(=O)CC1(O)C(=O)N(C)c2ccc(Cl)cc21 (centres undefined),–,-11.5%
O=S(=O)(c1cccc(C(F)(F)F)c1)N1c2ccccc2-n2cccc2C1c1cccnc1 (centres undefined),25.1 µM (active),–
CCC(C)NC(=O)CN(C1CCCCC1)S(C)(=O)=O (centres undefined),–,-30.4%
CN1CCN(c2ccc(CNS(=O)(=O)c3cccc(F)c3)cc2)CC1,–,7.06%
Clc1ccc(CSc2nncn3c2cc2occc23)cc1,25.1 µM (active),–
COCCCNC(=O)c1c(NC(=O)c2cc(=O)c3cc(C)c(C)cc3o2)sc2c1CCCC2,–,-1.04%
CCn1c(CSCc2c(Cl)cccc2Cl)n[nH]c1=S,11.2 µM (active),–
CC1Cc2ccccc2N1C(=O)Cn1cnc2ccccc2c1=O (centres undefined),–,-3.07%
Cc1ccccc1S(=O)(=O)NC(=O)C1(C)CCN1C(=O)C1(c2ccc(Cl)cc2)CC1 (centres undefined),28.2 µM (active),–
Cc1nn(-c2ccc(N3CCCCC3)nn2)c(C)c1CCC(=O)NCc1ccccc1F,–,-10.4%
COc1ccc(C2=NN(C(=O)CSc3nnnn3C)C(c3ccco3)C2)cc1 (centres undefined),–,12.1%
CC1CCc2c(nc3ncnn3c2Nc2ccc(OC(F)(F)F)cc2)C1 (centres undefined),–,-0.0857%
Cc1ccc(S(=O)(=O)NCC(=O)N2CCOCCOCCOCCOCC2)cc1,–,-6.52%
CC(C)C12CN3CC(C(C)C)(CN(C1)C3c1ccc(OCc3ccccc3)cc1)C2=O (centres undefined),–,15.9%
COc1ccc(-c2csc(-c3cccs3)n2)cc1OC,11.2 µM (active),–
O=C(O)c1c(CNCc2cccc(F)c2)c2ccccc2n1Cc1ccccc1,–,24.3%

Structure (SMILES),Potency,growth rescue (activation)
CCc1ccccc1NS(=O)(=O)c1ccc2nc(-c3ccccc3)[nH]c2c1,–,23%
Cc1c(NC(=O)c2cc(=O)c3ccccc3o2)c(=O)n(-c2ccccc2)n1C,–,22.7%
Cn1nccc1C(=O)NC1CCCc2c1cnn2-c1ccc(F)cc1F (centres undefined),–,10.7%
COc1ccc(Cl)cc1NC(=O)COC(=O)C(CC(C)C)N1C(=O)C2CC=CCC2C1=O (centres undefined),–,4.31%
COc1ccc2c(CNCCc3ccccc3C)c(C(=O)O)n(Cc3ccccc3C)c2c1,–,12.8%
Cc1oc2ccc(O)c(CN3CCC(C)CC3)c2c1C(=O)Nc1ccccc1,–,18.6%
Cc1ccccc1CNC(=O)c1ccc(NC(=O)N2CCCCc3ccccc32)cc1,–,4.84%
O=C1C=C(c2cccc(Br)c2)C[C@@H](c2ccc(F)cc2)C1,20 µM (active),–
CCOC(=O)C1=C(NC(=S)NC(=O)c2ccccc2)c2ccccc2CC1(C)C,–,16.4%
CCOc1ccc(CNC(=O)Cn2cc3c(n2)-c2c(oc(C(=O)N4CCCC4)c2C)CC3)cc1,–,29%
Cc1ccc(NC(=O)CN2C(=O)CC(C)Sc3ccccc32)c(C)c1 (centres undefined),17.8 µM (active),–
CC1=C(c2ccc(C)c(C)c2)S(=O)(=O)NC1=NCc1ccccc1Cl,–,-4.02%
CCc1ccc(NC(=O)c2sc3nc4c(cc3c2N)CN(CC)CC4)cc1,–,26.6%
CC1CC(=O)N(CC(=O)Nc2cccc(Cl)c2)c2ccccc2S1(=O)=O (centres undefined),–,-1.06%
CCCc1cc(=O)n2[nH]c(NCc3ccc(CC)cc3)nc2n1,–,7.91%
Cc1ccc(-c2nnc(SCC(=O)N/N=C/c3cccs3)n2-c2ccc(C)cc2)cc1,22.4 µM (active),–
CN(CCOc1ccccc1)C(=O)c1cc(-c2ccco2)nc2ccccc12,35.5 µM (active),–
CS(=O)(=O)N(CC(O)Cn1c2ccccc2c2ccccc21)c1cccc2ccccc12 (centres undefined),–,-13.6%
CCOC(=O)c1c(C)[nH]c(CCC(=O)NCCCN2CCN(c3cccc(Cl)c3)CC2)c1C,–,13.5%
CCn1c(=O)cc(OCC(=O)Nc2cc(Cl)c(OC)cc2OC)c2ccccc21,–,8.79%
